Shiga toxin inh = blocks Shiga toxin action in Vero cells; AID 2315; inhibition, % at 38.7 µM; Vero cells, Shiga toxin protein synthesis inhibition reporter; actives 9.2% (n = 290,000); in the data active means inhibition mostly above about 28%, no sharp cut-off; inactive means mostly below about 43%; further: 0% is about no effect
Marburg entry inh = inhibitors of Marburg virus binding or cell entry | Marburg virus pseudotyped entry inhibition, cell reporter | Potency, µM (highest dose often 37.8 µM), without a hit: top-dose activity change, negative = inhibition, hits mostly inhibitors | actives 1.8% (n = 300,000) | AID 540276; calls by dose curve; tested in HEK293 cells; further: potency means the concentration at half of the fitted maximal effect; on the % scale 0 is the no-effect control and ±100 the full control effect
FMDV antiviral = blocks foot and mouth disease virus; actives 1.2% (n = 410,000); FMDV antiviral cell-based qHTS; Potency, µM (series often up to 57.9 µM), for inactives: at the highest dose activity change, negative = inhibition, hits mostly inhibitors; calls by dose curve; tested in HEK293T cells; further: read-out not given here; potency means the concentration at half of the fitted maximal effect; on the % scale 0 is the no-effect control and ±100 the full control effect; nearly all actives have a fitted effect of over 45% in size
HCV inhibitor = HCV inhibition; Huh7.5.1 HCVcc-Cre infection, luciferase reporter, 44 h; Potency, µM (doses to about 41.8 µM), inactives show at the highest dose activity change, negative = inhibition, hits mostly inhibitors; actives 3.4% (n = 340,000); AID 651820; active means well fitted inhibition curve with a large enough effect; inconclusive means small, poorly fitted or top-dose-only effect, or another doubt; inactive means no such curve, though single readings can be large or run the other way; further: potency means the concentration at half of the fitted maximal effect; on the % scale 0 is the no-effect control and ±100 the full control effect
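Cells (1,000/well) were plated 4 h before compound, then infected with HCVcc-Cre virus (~0.5 moi). After 44 h further culture, infection was read as luciferase luminescence following a 15 min substrate incubation at room temperature.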
Lassa entry inh = blocks Lassa virus binding to or entry into cells; Potency, µM (series often up to 37.9 µM), for inactives: at the top dose activity change, negative = inhibition, usual class: inhibitors; AID 540256; actives 1.2% (n = 300,000); Lassa virus pseudotype entry inhibition, cell reporter; calls by dose curve; tested in HEK293 cells; further: potency means the concentration at half of the fitted maximal effect; on the % scale 0 is the no-effect control and ±100 the full control effect; nearly all actives have a fitted effect of over 50% in size
CHX counter = counter-screen hit for Shiga toxin inhibitors, cycloheximide; actives 12% (n = 300,000); max response, %; cell reporter, cycloheximide protein synthesis inhibition counterscreen; in the data active means max response mostly above about 13%, no sharp cut-off; inactive means mostly below about 14%; further: read at 38.3 µM for the half of the compounds with a filed dose; 0% is about no effect
Starred values were filed as active, the others as inactive; ? = inconclusive; nt = no result shown; [ ] = another dose, or the depositor's remark. An excerpt weighted towards active compounds, which were near 13% of everything screened.

SMILES	Shiga toxin inh	Marburg entry inh	FMDV antiviral	HCV inhibitor	Lassa entry inh	CHX counter
c1ccc2c(c1)c1cc[n+]2CCCCC[n+]2ccc(c3ccccc32)NCCCCCN1	-6	nt	nt	nt	nt	-4
COc1ccc(-c2noc(COc3cc(C)ccc3C)n2)cc1OC	nt	0%[46.1 µM]	-18%	nt	8%[46.1 µM]	nt
CCc1ccc(NC(=O)Cn2c(=O)n(CCC(C)C)c(=O)c3cccnc32)cc1	nt	?	-22%	nt	nt	nt
Cc1cccc(-c2nnc(NC(=O)c3ccc(N4C(=O)CCC4=O)cc3)s2)c1	-13	-11%	-11%	-24%[8.37 µM]	2%	-3
Cc1ccc2occ(/C=C/C(=O)O)c(=O)c2c1	30	2%	19%	6%	10%	20
Fc1ccccc1CCNc1c2c(nc3ncnn13)CCCC2	-2	6.3µM*	-25%	?	-14%[46.1 µM]	-3
CS(=O)(=O)N(CC(=O)N1CCOCC1)Cc1ccccc1	21	15%	nt	14%	14%	-3
Cc1ccc(C2(C)NC(=O)N(CC(=O)NC(=O)NC3CCCC3)C2=O)cc1 (stereo unspecified)	-9	1%	nt	7%	nt	-4
COCCN=C1Sc2nc3ccc(C)cc3cc2CN1Cc1ccco1	114*	-10%	0%	-22%	19%	52*
O=C(N/N=C/c1cccs1)c1ccccn1	111*	15%	21%	2%	-3%	33*
CC1=C(C(=O)OC(C)C)C(c2cccs2)N2C(=O)C(C)SC2=N1 (stereo unspecified)	-4	?	0%	-25%	-24%	-1
COCCN=C1Sc2nc3cc(C)c(C)cc3cc2CN1Cc1cccs1	6	-24%[46.1 µM]	-3%	-26%	10%	11
CC(C)CNc1nnnc2c1sc1nc(N3CCOCC3)c3c(c12)CC(C)(C)SC3	-19	?	?	10µM*	14µM*	-2
COc1cc2c(C(=O)N3CCN(C)CC3)c(C)n(C)c2cc1Br	-7	-8%	0%	-16%	-6%	0
CCOC(=O)c1ccc(N2C(=O)c3n[nH]c(-c4cccs4)c3C2c2ccc(O)c(OC)c2)cc1 (stereo unspecified)	nt	?	-28%	nt	?	nt
CCOC(=O)Cn1c(-c2ccc(Cl)nc2)nc2ccccc21	16	-3%	-21%	?	8%	-3
C(=N\NCc1ccccc1)/c1ccc2ncccc2c1	79*	nt	10%	6%	nt	38*
Cc1ccc(CCNC(=O)C2CCCN(Cc3nc(-c4cccc(Cl)c4)oc3C)C2)cc1 (stereo unspecified)	nt	-12%[46.1 µM]	?	nt	?	nt
Nc1c(C(=O)NCc2ccco2)c2nc3ccccc3nc2n1CCN1CCOCC1	-13	?	-21%	8%	-5%	-1
Cc1cc(C=C2C(=O)c3ccccc3C2=O)c(C)n1-c1ccc(Cl)cc1	-6	-1%	-6%	22%	9%	14*
COc1ccc(NCc2ccc([N+](=O)[O-])s2)cc1	31	5%	0%	4%	5%	21*
Cc1ccc(-c2cc(=O)c3cc(F)ccc3[nH]2)cc1	18	-22%	35%	-6%	15%	16*
CC1C(=O)NN=C1C(=O)N/N=C/c1cccs1 (stereo unspecified)	86*	nt	0%	2%	nt	19*
CCOC(=O)c1cnc2cc(-c3ccc(OCC)cc3)nn2c1-c1ccccc1	nt	nt	-21%	nt	?	nt
COc1ccc(Nc2ncnc3c2oc2ccccc23)cc1	124*	?	4%	5%	?	56*
SMILES	Shiga toxin inh	Marburg entry inh	FMDV antiviral	HCV inhibitor	Lassa entry inh	CHX counter
Cc1ccccc1CC(=O)N1CCN(C(=O)c2ccco2)CC1	-15	nt	-2%	8%	nt	2
CCc1ccc2c(c1)NC(=O)C2(C)Cc1ccc(F)cc1 (stereo unspecified)	nt	nt	-21%	nt	nt	nt
O=[N+]([O-])c1ccc(CNc2ccc(Cl)cc2)s1	28	?	?	10%	3.5µM*	13*
Cc1cccc2nc(CSc3ccccc3C(=O)O)cn12	-5	?	30%	-4%	?	9
Cc1ccc(C2CC(=O)n3nc(-c4cccc(C)c4)nc3S2)cc1 (stereo unspecified)	nt	-1%[46.1 µM]	-16%	nt	32%[46.1 µM]	nt
COc1ccc(NC(=O)CSc2nnc(CC(=O)Nc3ccc(F)cc3)n2C)cc1	3	29%[46.1 µM]	9%	3%	nt	-3
Cc1ccccc1C(=O)Nc1nnc(-c2ccc(C(C)(C)C)cc2)s1	-9	7%	24%	12%	12%	16*
Cc1ccccc1CN1CCN(C(=O)c2ccco2)CC1	36	?	29%	17%	?	33*
O=[N+]([O-])c1ccc(/C=N/Nc2ccc3ccccc3c2)o1	126*	-11%	-17%	-9%	3%	58*
COC(=O)c1c(C(=O)OC)c(-c2ccccc2)n2c1CS(=O)(=O)C2	-4	-8%	2%	-5%	-4%	-4
CCOC(=O)c1c(NC(=O)CSc2nnnn2-c2ccc3c(c2)OCCO3)sc(C)c1C	5	0%	nt	?	?	12
CC(C)c1ccc2c(c1)C1(NN=C(c3ccccc3)S1)C(=O)N2 (stereo unspecified)	68*	?	-20%	?	?	33*
O=C(NCCNC(=O)c1ccccc1O)c1ccccc1O	nt	nt	-18%	-4%	nt	-2
Cn1c(-c2ccc3nc(N)sc3c2)nc2cc(N)ccc21	6	?	23%	-23%	-4%	21*
Cn1c(N)c(-c2nc3cccnc3n2C)sc1=S	24	nt	31%	?	nt	6
CSc1ccc(/C=C(\C#N)C(=O)NC2CCCCC2)cc1	-4	?	4%	?	16%	1
CSCCC1NC(=O)N(CC(=O)Nc2ccc(-c3ccccc3)cc2)C1=O (stereo unspecified)	66*	nt	14%	1%	nt	21*
Nc1sc(-c2ccccc2)cc1C(=O)NCCc1ccc(Cl)cc1	nt	nt	-11%	nt	nt	nt
Cc1onc(-c2ccccc2)c1C(=O)OCc1nnc(-c2ccccc2)o1	nt	-7%[46.1 µM]	-12%	19%	-10%	nt
N/C(=N\OC(=O)N1CCOCC1)c1ccc(Cl)cc1	53*	10µM*	16%	2%	?	55*
COc1ccccc1N1CCN(c2cc(=O)n(-c3ccccc3Cl)c(=O)[nH]2)CC1	-8	?	-12%	13%	4%	-3
O=C(CN1CCN(c2ccccn2)CC1)Nc1cccc(Cl)c1Cl	-9	-31%	-18%	-1%	7.1µM*	-3
CCc1ccc(NC(=O)C(C)OC(=O)CC(NC(C)=O)c2ccccc2)cc1 (stereo unspecified)	29	-2%[46.1 µM]	-6%	14%	-4%[46.1 µM]	33*
Cc1cccc2nc(COc3ccc4ccccc4c3Br)cn12	48*	10µM*	5%	-26%	?	46*
Cn1c(-c2ccc(Cl)nc2)nc2ccccc21	58*	5%[46.1 µM]	25%	6%	?	15*
CCc1ccc2c(c1)C1(NN=C(c3ccc(C)cc3)S1)C(=O)N2 (stereo unspecified)	74*	?	-24%	10µM*	3%	24*
